The campaign covered roughly 310,000 compounds. About 14,000 (4.5%) showed an effect of 50% or more. The effect is printed as a negative number. What follows is part of a selection rich in strong results, with near analogues and random picks from the rest.
Each compound was assayed against human ether-à-go-go-related gene (hERG) potassium channel (human, UniProt Q12809) (assay: primary screen, population patch clamp on CHO cells stably expressing hERG; higher = less effect of the substance).
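Note: peak tail current of the secondary pulse compared with the same well before compound.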

Chain of human ether-à-go-go-related gene (hERG) potassium channel (Q12809 whole entry, looked up): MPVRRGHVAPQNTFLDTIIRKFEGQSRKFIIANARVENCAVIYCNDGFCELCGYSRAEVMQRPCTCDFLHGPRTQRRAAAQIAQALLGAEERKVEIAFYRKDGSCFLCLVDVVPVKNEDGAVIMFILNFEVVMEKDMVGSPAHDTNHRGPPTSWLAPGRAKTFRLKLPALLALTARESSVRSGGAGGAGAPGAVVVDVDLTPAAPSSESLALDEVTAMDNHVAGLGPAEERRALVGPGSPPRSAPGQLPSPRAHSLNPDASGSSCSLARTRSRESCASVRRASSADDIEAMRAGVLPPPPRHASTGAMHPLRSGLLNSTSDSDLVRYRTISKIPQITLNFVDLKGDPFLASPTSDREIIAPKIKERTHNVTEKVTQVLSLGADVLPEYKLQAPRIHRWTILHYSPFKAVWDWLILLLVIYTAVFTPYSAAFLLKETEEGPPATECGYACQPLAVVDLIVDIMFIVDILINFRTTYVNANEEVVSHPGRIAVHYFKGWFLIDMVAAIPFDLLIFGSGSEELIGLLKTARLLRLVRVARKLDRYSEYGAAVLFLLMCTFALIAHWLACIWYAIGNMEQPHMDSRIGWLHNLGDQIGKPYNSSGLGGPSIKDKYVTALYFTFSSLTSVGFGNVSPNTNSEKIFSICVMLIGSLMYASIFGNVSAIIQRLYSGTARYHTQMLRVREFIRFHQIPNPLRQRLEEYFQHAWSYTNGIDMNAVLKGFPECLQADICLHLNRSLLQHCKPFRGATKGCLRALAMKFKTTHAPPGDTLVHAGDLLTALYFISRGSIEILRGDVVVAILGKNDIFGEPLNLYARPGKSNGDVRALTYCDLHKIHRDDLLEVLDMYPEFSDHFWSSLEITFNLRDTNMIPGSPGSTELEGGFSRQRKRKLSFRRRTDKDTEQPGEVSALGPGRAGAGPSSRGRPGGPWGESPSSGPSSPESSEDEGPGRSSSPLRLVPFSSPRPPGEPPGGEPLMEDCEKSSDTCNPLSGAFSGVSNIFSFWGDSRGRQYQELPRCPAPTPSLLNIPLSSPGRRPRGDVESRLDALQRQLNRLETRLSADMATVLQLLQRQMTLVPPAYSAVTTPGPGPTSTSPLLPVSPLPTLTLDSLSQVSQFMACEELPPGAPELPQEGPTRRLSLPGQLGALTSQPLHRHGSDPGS

Structure (SMILES) | hERG current change (%, negative = inhibition) at 10uM [%]
OCCC1CN(C2CCC2)CCN1Cc1ccc(F)c(F)c1 (stereo not shown) | 5.12
CS(=O)(=O)N1CCN(CCN2C(=O)c3cccc4cccc(c34)C2=O)CC1 | 7.17
Cc1cccc(OCC(=O)Nc2cccc(C(=O)NCC(C)C)c2)c1 | -17.4
CC(C)(C)c1ccc(/C=N/OCC(=O)NCc2ccc(F)cc2)cc1 | -2.59
Cc1ccc(NS(=O)(=O)c2ccc(C(=O)NNC(=O)c3ccccc3O)cc2)cc1 | 0.906
CCCCc1nc(N2CCN(C(=O)c3ccco3)CC2)c(C#N)c2c1CCCC2 | -5.71
Cc1oc(-c2ccccc2Cl)nc1CN1CCCN(C(=O)c2ccco2)CC1 | -65.4
COc1ccc(Cl)cc1NC(=O)CSc1nc2sccc2c(=O)[nH]1 | 25.2
CCN(Cc1ccccc1)C1CCN(Cc2ccc(SC)cc2)CC1.O=C(O)C(=O)O | -69.3
Cc1occc1C(=O)N1CCCC(N2CCN(c3cccc(C(F)(F)F)c3)CC2)C1 (stereo not shown) | -38.9
Cn1cc([N+](=O)[O-])c(C(=O)Nc2ccc3c(c2)OCCO3)n1 | 5.3
O=C1CC(NS(=O)(=O)c2ccc3ccccc3c2)CN1c1ccccc1 (stereo not shown) | -0.798
COc1ccc(NC2C=CS(=O)(=O)C2)cc1 (stereo not shown) | 0.937
CCC(C)N1CC23C=CC(O2)C(C(=O)OCc2ccccc2)C3C1=O (stereo not shown) | 5.54
CC1(C)C[C@@H]2C[C@@](C)(CN2C(=O)c2ccccc2)C1 | 11.3
Cn1c(=O)[nH]c(=O)c2c1nc(N1CCCCC1)n2CC(O)COc1ccc([N+](=O)[O-])cc1 (stereo not shown) | -69.8
CCOC(=O)N1CCN(C(=O)C2CCC(=O)N(Cc3ccc(Cl)cc3)C2)CC1 (stereo not shown) | -40.5
O=S(=O)(NCc1cn2ccsc2n1)c1cccs1 | 15.6
COC(=O)c1sc(NC(=O)c2cnccn2)c(C(=O)OC)c1C | 18.7
CCN(Cc1ccccc1)C(=O)CN1C(=O)c2ccccc2S1(=O)=O | -3.97

Structure (SMILES) | hERG current change (%, negative = inhibition) at 10uM [%]
CCC(C)(C)NC(=O)c1ccc(Sc2nncn2C)c([N+](=O)[O-])c1 | 3.37
CCOC(=O)C1(CCc2ccccc2)CCN(Cc2ccco2)CC1 | -76.5
CCOCc1cc(CN2CCC(CCC(=O)NC3CC3)CC2)ccc1OC | -62.1
O=C(c1cc2ccccc2oc1=O)N1CCN(c2ncccn2)CC1 | 8.16
Clc1ccc(CN2CCC(c3nc4ccc(Cl)cc4[nH]3)CC2)cc1 | -80.7
O=C(COC(=O)CCc1nc2ccccc2c(=O)[nH]1)Nc1ccc(OC(F)(F)F)cc1 | -5.93
O=C(Nc1ncc(C(F)(F)F)cc1Cl)C1COc2ccccc2O1 (stereo not shown) | -3.76
O=C1CCCC2=C1C(c1cccnc1)Nc1ccccc1N2 (stereo not shown) | 5.41
Cc1ccc(C2CC(=O)C=C(Nc3ccc(Cl)cc3)C2)cc1 (stereo not shown) | 7.93
Cc1ccccc1Nc1cc(C(=O)NCC2CCCO2)c2ccccc2n1 (stereo not shown) | -15.6
COc1cc2c(cc1OC)C(c1cccc(C)c1)CC(=O)N2 (stereo not shown) | -10.5
FC(F)(F)c1cccc(Cc2noc(CN3CCCCC3c3ccccn3)n2)c1 (stereo not shown) | -8.11
COc1ccc2cc(-c3[nH]ncc3CN3CCCC3c3nonc3C)ccc2c1 (stereo not shown) | 0.998
COc1ccccc1NC(=O)C(=O)NCC(c1ccco1)N1CCc2ccccc21 (stereo not shown) | -1.64
O=C(CN1CCN(S(=O)(=O)c2ccccc2)CC1)Nc1ccccc1C(=O)NC1CC1 | -27.1
C=CCOc1ccc(/C=N/NC(=O)C(=O)N2CCCCCC2)cc1OC | 16.5
O=C(NNC(=O)C1CC(=O)N(Cc2ccccc2)C1)c1ccc(F)cc1 (stereo not shown) | 2.46
O=C(CCCOc1ccccc1)NCCc1ccccc1 | -3.36
Cc1cc(C)c2c(CN3CCN(Cc4ccccc4)CC3)cc(=O)oc2c1.Cl | -66.9
CCN1CCN(c2nc(-c3ccccc3)c3ccccc3n2)CC1 | -71.2

Structure (SMILES) | hERG current change (%, negative = inhibition) at 10uM [%]
CSc1cccc(NC(=S)N(CCCN2CCCC2)Cc2cccn2Cc2ccc(Cl)cc2)c1 | -28.1
COc1cc(-c2noc(C)c2C#Cc2ccccn2)cc(OC)c1OC | -29
COc1cc(OC)c2c(C)cc(=O)oc2c1 | 15.4
O=C(CSc1nc(NS(=O)(=O)c2ccccc2)cc(=O)[nH]1)Nc1ccccc1C(F)(F)F | 9.04
Cc1ccc(S(=O)(=O)N(C)CC(=O)OCC(=O)NCCN2C(=O)CSC2=O)cc1 | -9.67
C=CCSc1nc2c(c(-c3ccsc3)c1C#N)CN(C)CC2 | -65.2
CN(C)CCCNCCNC(=O)/C=N\O.Cl | -65.4
CCCCC1CCCOC(C(=O)NCCNCCO)(C(F)(F)F)C1 (stereo not shown) | 6.03
CCC(=O)N1CCC2(CC1)Oc1ccc(Cl)cc1C(=O)C21CC(c2cccnc2)=NO1 (stereo not shown) | -15.1
Cc1ccc(S(=O)(=O)NCCNc2ccc([N+](=O)[O-])cc2)cc1 | -22.8
CCCc1ccc(-c2cc(C(=O)N3CCN(c4ccccn4)CC3)c3ccccc3n2)cc1 | 13.4
CS(=O)(=O)Nc1ccc(C(=O)Nc2ccc(S(=O)(=O)N3CCCC3)cc2)cc1 | -13.7
N#Cc1c(-c2ccccc2)nc(SCC(=O)Nc2ccc(OC(F)(F)Cl)cc2)[nH]c1=O | 28.5
O=C(CSc1nnc(-c2ccco2)n1Cc1ccccc1)NCc1ccccc1 | -51.8
Cc1cccc(C)c1NC(=O)CN(C)S(=O)(=O)c1ccc(-c2ccc(=O)[nH]n2)s1 | -51.7
O=C(Nc1ccc(Cc2ccc(NC(=O)C3CC3)c(O)c2)cc1O)C1CC1 | 8.31
O=C(COC(=O)C1=COCCO1)Nc1ccc(F)c(F)c1 | -1.21
COC(=O)CSc1ccc2nnc(-c3ccc(F)cc3)n2n1 | -43.7
